# Assay outcomes from PubChem BioAssay.
# Most compounds without a hit are left out; they make up all but 0.92% or so of the library.
# GALK inh: qHTS Assay for Inhibitors of Human Galactokinase (GALK). Potency, µM (top dose mostly 57.5 µM), without a hit: at the highest dose activity change, negative = inhibition, hits mostly inhibitors. P51570. Purified GALK, Kinase-Glo residual ATP luminescence. 270,000 compounds, 0.007% hits; also: potency is read from the fitted curve at half-maximal effect; % is scaled to controls: 0 for no effect and ±100 for the full control effect
#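 5 nM enzyme, 35 uM ATP, 100 uM galactose, 20 mM HEPES pH8.0, 5 mM MgCl2; 1 h RT; residual ATP by Kinase-Glo Plus luminescence, qHTS format.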
# PKM2 act: qHTS Assay for Activators of Human Muscle isoform 2 Pyruvate Kinase | Pyruvate kinase PKM (Homo sapiens), P14618 | purified PKM2, Kinase-Glo ATP luminescence, activation; response scale: 0% is enzyme alone, no compound | Potency, µM (titrated, usually from 57.5 µM), inactives show top-dose activation, usual class: activators | 260,000 compounds, 0.34% hits; also: potency is read from the fitted curve at half-maximal effect; % is scaled to controls: 0 for no effect and ±100 for the full control effect; nearly all actives have a fitted effect of over 55% in size
#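 hPK-M2, >95% pure; 0.1 mM ADP / 0.5 mM PEP final; imidazole pH7.2 buffer w/ 7 mM MgCl2, 50 mM KCl; 1 h RT; Kinase-Glo lum. Intermediate enzyme activity for dual inhibitor/activator qHTS.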
# KinaseGlo FLuc: Counterscreen for Luciferase (Kinase-Glo TM) Inhibition; 200,000 compounds, 0.28% hits; Kinase-Glo luciferase, ATP luminescence, 8 min; Potency, µM (titrated, usually from 38.3 µM), for the others: at the top dose activity change, negative = inhibition, actives largely listed as inhibitors; also: potency is read from the fitted curve at half-maximal effect; % is scaled to controls: 0 for no effect and ±100 for the full control effect; nearly all actives have a fitted effect of over 60% in size
#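 Luminescence was the read-out, taken after 8-minute incubation at ambient temperature. Luciferase turned over luciferin with 10 uM ATP in imidazole pH 7.2 buffer containing KCl, MgCl2, Tween 20 and BSA.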
# miR-21 act: qHTS Assay for Modulators of miRNAs and/orActivators of miR-21. HeLa miR-21 FLuc reporter, luciferase, 48 h. Potency, µM (titrated, usually from 38.3 µM), inactives show top-dose activity change, positive = activation, usual class: activators. 340,000 tested, under 10 active. AID 2288, 2010;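 also: % of control where 0% means no effect; miR-21 action dims this reporter so a rising signal means less miR-21 action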
#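 HeLa miR-21-FLuc reporter line, endogenous miR-21; 2000 cells/well in DMEM/10% FBS; compound titration up to ~40uM final, 48 h, 37 degree Celsius; luciferase detection reagent, 15 min lysis, CCD luminescence.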
# RXFP1 agonist: qHTS Assay for Agonists of the Relaxin Receptor RXFP1; Relaxin receptor 1 (Homo sapiens), Q9HBX9; HEK293T-RXFP1 cAMP TR-FRET, 30 min; response scale: percent of porcine relaxin response, buffer zero; Potency, µM (highest dose often 57.5 µM), for inactives: at the highest dose activation, hits mostly activators; 370,000 compounds, 0.3% hits; also: potency is read from the fitted curve at half-maximal effect; % is scaled to controls: 0 for no effect and ±100 for the full control effect; nearly all actives have a fitted effect of over 60% in size
# Target sequence (Q9HBX9 whole entry, looked up): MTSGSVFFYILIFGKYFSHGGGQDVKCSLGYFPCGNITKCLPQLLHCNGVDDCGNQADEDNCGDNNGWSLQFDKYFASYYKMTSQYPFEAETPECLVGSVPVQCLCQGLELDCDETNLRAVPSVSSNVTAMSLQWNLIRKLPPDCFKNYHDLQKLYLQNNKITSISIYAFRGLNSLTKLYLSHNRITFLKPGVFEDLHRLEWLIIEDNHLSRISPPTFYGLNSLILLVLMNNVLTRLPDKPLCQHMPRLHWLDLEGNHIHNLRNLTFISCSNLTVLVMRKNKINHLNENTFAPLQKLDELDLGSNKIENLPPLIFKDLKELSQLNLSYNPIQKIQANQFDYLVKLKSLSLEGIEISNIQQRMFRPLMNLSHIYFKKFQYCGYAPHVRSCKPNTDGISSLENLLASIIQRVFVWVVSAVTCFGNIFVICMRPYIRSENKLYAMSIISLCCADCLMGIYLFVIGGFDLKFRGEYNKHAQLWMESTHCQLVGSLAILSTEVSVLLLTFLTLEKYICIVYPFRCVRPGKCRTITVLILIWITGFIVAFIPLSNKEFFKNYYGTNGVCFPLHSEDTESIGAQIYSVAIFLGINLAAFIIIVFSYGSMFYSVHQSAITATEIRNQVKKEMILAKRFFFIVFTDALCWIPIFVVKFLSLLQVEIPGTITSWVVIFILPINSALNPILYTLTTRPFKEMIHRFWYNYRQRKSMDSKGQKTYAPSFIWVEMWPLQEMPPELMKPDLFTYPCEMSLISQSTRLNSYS
#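 Agonist response is measured as cAMP accumulation in an RXFP1-transfected HEK293T line under PDE4 inhibition. Values are scaled between buffer-only and 29 nM porcine relaxin, and EC50s come from standard Hill equation fits.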
# RXFP1 antagonist: qHTS Assay for Antagonists of the Relaxin Receptor RXFP1; 350,000 compounds, 0.59% hits; AID 1259400, 2018; Relaxin receptor 1 (Homo sapiens), Q9HBX9; HEK293-RXFP1, relaxin-stimulated cAMP HTRF, 30 min; hits give low values; activity change, negative = inhibition, % at 57.5 µM;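 active = activity change of -60% or lower, but not beyond a set lower limit; inconclusive = change between -60% and -40%, or beyond the set limit; inactive = change above -40%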; also: % is scaled to controls: 0 for no effect and ±100 for the full control effect
# * = called active by the depositor; ? = inconclusive; nt = no result shown; [ ] = remark or other dose. Unless noted, calls follow the shape of the dose curve; as a rule, active = well fitted curve in the direction sought with a large enough effect; inconclusive = small, poorly fitted or top-dose-only effect, or another doubt; inactive = no such curve, though single readings can be large; an effect the other way counts as inactive or inconclusive.
SMILES,GALK inh,PKM2 act,KinaseGlo FLuc,miR-21 act,RXFP1 agonist,RXFP1 antagonist
COC(=O)c1ccc(C(NC(=O)OCc2ccccc2)/C(=C/[C@@H](C)C(=O)NCc2nc3ccccc3n2C)c2cccnc2)cc1 (stereo partly drawn),nt,-7.4%,-3.0%,nt,nt,nt
Cc1cccc(C(=O)Nc2cccc(C(=O)OCc3cc(=O)n4nc(C5CC5)sc4n3)c2)c1,nt,nt,nt,-52.2%,?,0.0
COc1cccc2c(C)cc3nnc(SCC(=O)Nc4ccc(C)cc4)n3c12,nt,nt,nt,-17.2%,1.6%,-19.4
CC(C)C(O)(c1ccccc1)C(CN1CCOCC1)c1ccccc1 (stereo not drawn),nt,nt,nt,10.8%,1.9%,-11.6
CCOc1ccc(C(C)=O)cc1CN1C(=O)NC2(CCCCCC2)C1=O,3.9%,4.7%,nt,-0.9%,-0.7%,-101.3*
COc1ccc(OC)c(NC(=O)Cn2cc(C(=O)c3cccs3)c3ccccc32)c1,nt,nt,nt,19.7%,0.2%,-1.8
CCC(C(=O)NCCCN1CCOCC1)n1c2ccccc2c2nc(=O)cc(C)n21 (stereo not drawn),3.6%,nt,nt,-1.8%,0.4%,-70.4*
CC(/C=N/N1CCN(c2ccccc2)CC1)=C\c1ccco1,nt,-24.4%,7.94µM*,-16.4%,-3.1%,-19.9
CC(=O)Nc1ccc(N/C=C/C(=O)c2ccccc2)cc1,3.8%,0.3%,nt,-45.6%,-0.2%,-5.9
O=c1[nH]c2cc3c(cc2cc1CN(Cc1ccccc1)Cc1nnnn1Cc1ccco1)OCCO3,-0.1%,?,5.2%,-49.5%,4.1%,nt
CC(C)Cc1nc(N2CCN(C(=O)c3ccco3)CC2)c(C#N)c2c1CCC2,0.5%,22.4µM*,-7.8%,-11.0%,-0.7%,-17.9
Cc1cc(-c2ccc(C(C)C)c(S(=O)(=O)Nc3cc(C)on3)c2)on1,5.5%,-0.3%[0.46 µM],nt,-0.7%,0.7%,-65.2*
O=C(c1ccc(N2CCCC2)c([N+](=O)[O-])c1)N1CCN(S(=O)(=O)c2ccc(Cl)cc2)CC1,nt,nt,nt,nt,-0.2%,-63.7*
N#CCCSc1ccccc1NC(=O)c1ccc(S(=O)(=O)N2CCCC2)cc1,-1.1%,20µM*,-2.8%,-10.7%,0.5%,nt
COc1cccc([C@@H]2Oc3ccc(OC)cc3C(=O)[C@H]2OC(=O)Nc2ccc(OC(F)F)cc2)c1,nt,nt,1.6%,nt,nt,nt
CCOc1ccc(-c2cn(-c3ccccc3OC)c(=S)[nH]2)cc1,nt,nt,nt,9.5%,4.1%,-20.1
O=c1c2ccccc2cnn1Cc1n[nH]c(=S)n1-c1ccc(F)c(Cl)c1,-3.4%,-0.5%,1.1%,-1.0%,15.8µM*,4.9
CC1=NN(c2cccc(C(=O)O)c2)C(=O)/C1=C\C=C/c1ccccc1,-18.0%,8.3%,-2.3%,-3.8%,1.1%,-74.6*
O=C(CC1SC(=O)N(c2ccccc2)C1=O)Nc1ccc(Cl)cc1 (stereo not drawn),2.9%,10.1%,nt,-36.3%,0.8%,-70.3*
COc1ccc2nc(NC(=O)c3nc(S(=O)(=O)Cc4ccccc4F)ncc3Cl)sc2c1,nt,nt,nt,?,-1.1%,-82.8*
O=C(Nc1ccc2nc(SCC(=O)N3CCOCC3)sc2c1)c1ccccc1Cl,nt,nt,nt,19.9%,-0.1%,-63.7*
COc1ccc(CNC(=O)CSc2nc3[nH]ncc3c(=O)n2-c2ccccc2Br)cc1,-0.1%,3.7%,1.9%,1.2%,0.7%,nt
COc1cccc(/C=N/NC(=O)CN2CC(c3ccccc3)CC2=O)c1OC (stereo not drawn),-1.1%,-6.5%,3.2%,-6.5%,0.4%,-6.4
CN(CC(=O)NCCc1ccccc1)Cc1ccco1,-1.6%,-2.8%,nt,-67.2%,1.6%,4.6
CCOc1cccc(-c2c(C(=O)N/N=C(\C)c3ccccn3)nnn2-c2nonc2N)c1,3.1%,nt,nt,8.9%,-0.1%,1.7
SMILES,GALK inh,PKM2 act,KinaseGlo FLuc,miR-21 act,RXFP1 agonist,RXFP1 antagonist
Cc1ccc(-c2nc3c(c(=O)[nH]c(=O)n3Cc3ccccc3)n2Cc2ccccc2)o1,8.0%,17.8µM*,-2.7%,15.2%,-0.6%,-15.4
CC(=O)Nc1ccc(S(=O)(=O)Nc2nnc(C(C)(C)C)s2)cc1,-1.3%,15.8µM*,14.7%,-2.9%,-1.8%,7.5
CCN(CC(=O)NCc1cccs1)C(=O)c1ccc(S(=O)(=O)Nc2ccccc2Cl)cc1,nt,nt,nt,nt,2.2%,7.7
O=C1/C(=C/c2cccs2)SC(=S)N1N1CCOCC1,-0.2%,1.2%,nt,-8.7%,-0.2%,-96.0*
Cc1cccc2nc(=S)n(C(=O)c3ccco3)n12,0.3%,-66.0%,3.16µM*,-66.3%,-0.4%,-19.8
CC(C)Cn1c(SCC(=O)NC(=O)NC2CCCC2)nc2ccccc21,13.1%,-3.1%,14.5%,13.3%,0.5%,-66.0*
Cc1ccc(S(=O)(=O)NCC(=O)NCC(=O)OCc2c(F)cccc2Cl)cc1,-0.8%,35.5µM*,-1.0%,-13.5%,22.6%,-15.1
O=C(N/N=C/c1ccc([N+](=O)[O-])o1)c1cc(-c2ccc(-c3ccccc3)cc2)nc2ccccc12,-0.5%,-1.7%,11.2µM*,19.5%,0.5%,-5.4
COc1cc(C/C=C\c2ccccc2)c(OC)cc1O,nt,nt,0.8%,nt,nt,nt
COc1cc(OC)c(NC(=O)CSc2nccn2C)cc1Cl,nt,nt,nt,1.8%,-0.6%,nt
O=[N+]([O-])c1cccc(-c2csc(N/N=C/c3cccc(O)c3)n2)c1,-5.0%,11.4%,10.4%,12.4%,-0.3%,-67.1*
C#Cc1cccc(NC(=O)c2ccc3c(c2)C(=O)N(Cc2cccnc2)C3=O)c1,2.6%,0.2%,nt,-3.1%,-1.1%,-88.2*
COc1ccccc1CN(Cc1cc2cc3c(cc2[nH]c1=O)OCCO3)Cc1nnnn1Cc1ccco1,-0.1%,20µM*,2.1%,-16.8%,-0.5%,-19.0
CC1(C)O[C@H]2C[C@@H]3[C@H]4CCC5=CC(=O)C=C[C@]5(C)[C@@]4(F)[C@@H](O)C[C@]3(C)[C@]2(C(=O)CO)O1,nt,nt,3.9%[39.9 µM],nt,nt,nt
CCOC(=O)c1cnc(Nc2nc3ccccc3o2)nc1C,8.0%,-49.3%,2µM*,-28.2%,3.0%,12.3
CCN(CC)S(=O)(=O)c1ccc(C(=O)NCc2n[nH]c(=S)n2-c2ccccc2OC)cc1,-0.1%,-9.0%,-10.4%,-2.8%,1.6%,-6.2
Cc1ccc(NC(=O)c2nc(S(=O)(=O)Cc3ccccc3)ncc2Cl)cc1,1.0%,nt,nt,?,1.4%,-84.7*
COC(=O)[C@H]1[C@H]2C[C@@H]3c4[nH]c5cc(OC)ccc5c4CCN3C[C@H]2C[C@@H](OC(=O)/C=C/c2ccc(O)c(OC)c2)[C@@H]1OC,nt,nt,nt,nt,nt,-15.7
O=C(O)Cn1cnnn1,nt,nt,nt,nt,nt,3.2
CN1c2cc(Cl)ccc2-c2nc(SCC(=O)Nc3ccc(F)cc3F)ncc2S1(=O)=O,nt,nt,nt,3.1%,31.6µM*,0.6
